Source: PubChem BioAssay (National Center for Advancing Translational Sciences (NCATS))
VP16 counter: inhibits Gal4-VP16 luciferase reporter, ROR gamma counter-screen; 3.5% of 310,000 active; Potency, µM (series often up to 53.6 µM), for the others: top-dose activity, negative = inhibition, usual class: inhibitors; AID 2546; Drosophila S2 Gal4-VP16 UAS-luciferase, luminescence, 20 h;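 also: Gal4-VP16 expression switched on by copper sulfate through the metallothionein promoter; nearly all actives have a fitted effect of over 50% in size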
RORg inh: inhibitors of mouse ROR gamma transcriptional activity. Drosophila S2 Gal4-RORgamma UAS-luciferase reporter, 20 h. 5.4% of 310,000 active. P51450. Potency, µM (series often up to 53.6 µM), inactives show top-dose activity change, negative = inhibition, hits mostly inhibitors; also: nearly all actives have a fitted effect of over 60% in size
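A Gal4/UAS one-hybrid system in insect cells: metallothionein-promoter Gal4–ROR gamma fusion plus Photinus luciferase reporter. Copper sulfate 700 uM final, 20 hr ambient incubation, luminescent detection after 10 min with reagent.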
ALOX12 inh: blocks human arachidonate 12S-lipoxygenase | P18054 | purified 12hLO, xylenol orange hydroperoxide absorbance | Potency, µM (doses to about 108 µM), inactives show at the highest dose activity change, negative = inhibition, hits mostly inhibitors | 1.1% of 580,000 active
Target sequence (P18054 whole entry, looked up): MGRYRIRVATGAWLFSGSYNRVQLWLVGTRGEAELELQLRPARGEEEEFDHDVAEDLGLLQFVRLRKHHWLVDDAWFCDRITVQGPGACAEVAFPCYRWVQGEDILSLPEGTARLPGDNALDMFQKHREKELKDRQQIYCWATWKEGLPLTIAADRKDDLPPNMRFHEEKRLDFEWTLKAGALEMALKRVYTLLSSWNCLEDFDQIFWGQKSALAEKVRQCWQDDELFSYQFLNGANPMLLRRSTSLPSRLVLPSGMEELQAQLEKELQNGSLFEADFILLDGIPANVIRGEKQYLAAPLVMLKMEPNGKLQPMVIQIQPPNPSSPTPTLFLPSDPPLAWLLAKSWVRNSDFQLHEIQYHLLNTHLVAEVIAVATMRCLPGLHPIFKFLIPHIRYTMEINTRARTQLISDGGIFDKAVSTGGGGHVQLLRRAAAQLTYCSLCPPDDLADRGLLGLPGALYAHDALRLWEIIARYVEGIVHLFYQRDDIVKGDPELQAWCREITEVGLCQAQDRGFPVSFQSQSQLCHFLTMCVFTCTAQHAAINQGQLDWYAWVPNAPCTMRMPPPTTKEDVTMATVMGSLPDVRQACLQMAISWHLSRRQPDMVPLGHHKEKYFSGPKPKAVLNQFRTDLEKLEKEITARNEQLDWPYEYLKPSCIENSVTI
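Hydroperoxide product was detected by ferrous iron/xylenol orange as the 573 to 405 nm absorbance ratio. Arachidonic acid at 40 uM (final) was turned over for 30 min at room temperature by 150 nM human 12hLO, pH 7.0 Hepes buffer, after 15 min compound preincubation.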
DT40 TDP1 no CPT: qHTS for Inhibitors of human tyrosyl-DNA phosphodiesterase 1 (TDP1): qHTS in cells in absence of CPT. DT40 Tdp1-/- hTDP1 cells, no CPT, ATP luminescence, 48 h. Potency, µM (series often up to 46.2 µM), without a hit: at the highest dose activity change, negative = growth inhibition, hits mostly inhibitors. 15% of 420,000 active. AID 686978, 2013; also: nearly all actives have a fitted effect of over 55% in size
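Growth kinetics read by CellTiter-Glo luminescence after ≥48 hr at 37 °C. Cells: DT40 Tdp1-/- stably carrying human TDP1, 400 per well, compound exposure in the absence of CPT (DMSO vehicle).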
ELG1 DNA repair: blocks ELG1-dependent DNA repair in HEK293T cells. HEK293T ELG1-luciferase reporter, luminescence, 16 h; DNA damage induced by 5-fluorouridine. Potency, µM (top dose mostly 46.1 µM), inactives show at the highest dose activity change, negative = inhibition, most hits filed as inhibitors. 2.3% of 330,000 active; also: nearly all actives have a fitted effect of over 55% in size
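DMSO vehicle served as the neutral condition. Each well held 2,000 cells given 5-fluorouridine plus compound; after 16 hr at 37 °C/5% CO2, ONE-Glo was added and luciferase measured 30 min later.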
TDP1 cell CPT: DT40-hTDP1 cell growth loss with CPT; chicken DT40 Tdp1-/-;hTDP1 cells + 20 nM CPT, ATP luminescence, 48 h; Potency, µM (doses to about 46.2 µM), inactives show at the highest dose activity change, negative = growth inhibition, usual class: inhibitors; 12% of 420,000 active; AID 686979; also: nearly all actives have a fitted effect of over 55% in size
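Chicken DT40 Tdp1-/- cells complemented with human TDP1, 400 cells/well, exposed to compounds plus 20 nM camptothecin for at least 48 h at 37 C; viability read as ATP content by CellTiter-Glo luminescence.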
* marks the source's active call; other numbers are inactive results; u = inconclusive; x = no result shown; ! = not active in a repeat; [ ] = another dose, or the depositor's remark. A selection: hits, their analogues and other compounds. The true share with any hit is near 15%. Calls follow the shape of the dose curve; as a rule, active = well fitted curve in the direction sought with a large enough effect; inconclusive = small, poorly fitted or top-dose-only effect, or another doubt; inactive = no such curve, though single readings can be large; an effect the other way counts as inactive or inconclusive. % is scaled to controls: 0 for no effect and ±100 for the full control effect; potency is read from the fitted curve at half-maximal effect.

SMILES	VP16 counter	RORg inh	ALOX12 inh	DT40 TDP1 no CPT	ELG1 DNA repair	TDP1 cell CPT
COc1ccc(CNC(=S)Nc2cccc(F)c2)cc1	6.31µM*	10µM*	u	4.9%	-3.5%	8.9%
CC(=O)c1cccc(NC(=O)C(Nc2ccc3oc(C)nc3c2)c2ccccc2)c1 (centres undefined)	x	x	-0.5%	x	x	x
COc1ccc(CN(C)[C@H]2C[C@H]3c4[nH]c5ccccc5c4CCN3C[C@H]2[C@H](C)O)cc1	x	x	29.4%	18.4µM*	x	u
O=C(COc1ccc(F)cc1)N1C[C@@H](CO)[C@H](c2ccccn2)C1	x	x	19.2%	x	x	x
COc1ccc2nc(NC(=O)CSc3ccccc3)sc2c1	-14.3%	1.58µM*	0.0%	u	u	u
COc1cccc(-c2nn3c(CN4CCCCCC4)nnc3s2)c1	x	x	-28.3%	x	x	x
Cn1c(=O)[nH]c(=O)c2c1nc(SCC(=O)Nc1ccccc1)n2Cc1ccccc1Cl	x	x	-26.3%	x	x	x
O=C(C[C@@H]1C/C=C\C[C@H](NC(=O)OCC2c3ccccc3-c3ccccc32)C(=O)O[C@H](c2ccccc2)CNC1=O)NCCO	x	x	u	2.06µM*	1.1%	2.59µM*
Cc1ccc(-n2cc3c(-c4cccc(Br)c4)nnc(C)c3n2)cc1	-0.7%	34.0%	0.0%	u	-12.6%	25.9µM*
Cn1ncc(N2CCN(c3cc(C4CC(O)C4)nc(N)n3)CC2)cc1=O (centres undefined)	x	x	10.3%	x	x	x
COc1ccc(-n2c(-c3ccc(Cl)cc3)c[n+]3c2CCc2ccccc2-3)cc1	12.6µM*	u	-6.0%	2.31µM*	2.31µM*	2.91µM*
CCOC(=O)C1CCCN(C(=O)c2ccc3c(c2)N(Cc2ccccc2F)C(=O)c2ccccc2S3=O)C1 (centres undefined)	x	x	-20.8%	16.4µM*	x	u
COc1ccc(-c2cc(=O)oc3cc(OC(=O)C4CCCCC4)c(Cl)cc23)cc1	1.4%	-0.5%	-18.7%	u	3.26µM*	23.1µM*
CC(=O)N(Cc1ccc(F)cc1)C1=C(NCc2ccccc2)C(=O)c2ccccc2C1=O	u	12.6µM*	x	1.26µM*	20.6µM*	1.58µM*
Cc1cccc(NC(=O)Cn2c(N3CCC(C)CC3)nc(C)cc2=O)c1	x	x	1.5%	x	x	x
CCCOc1ccc(C(=O)/C(=C/c2ccncc2)c2nc3ccccc3o2)cc1	x	x	0.5%	x	x	x
O=C(NCCc1ccccc1)N1CCCC(Cn2cnc3cccnc32)C1 (centres undefined)	x	x	7.5%	x	x	x
CC(=O)c1c(O)c(C)c(O)c2c1OC1=CC(=O)C(C(C)=O)C(=O)[C@@]12C (some centres undefined)	0.4%	-2.3%	u	u	-8.2%	18.4µM*!
CCCn1nc(C(=O)Nc2cccc(S(=O)(=O)N3CCOCC3)c2)c2ccccc2c1=O	x	x	-4.9%	25.9µM*	x	u
Cc1ccc(-n2cc(CNC(C)c3cnn(C)c3)c(-c3ccc(F)cc3)n2)cc1 (centres undefined)	-9.7%	-26.6%	-15.5%	20.6µM*	4.1%	18.4µM*
COc1ccc(-c2nc3c(c(=O)[nH]c(=O)n3Cc3ccccc3)n2Cc2ccccc2)cc1	-8.3%	6.5%	0.0%	20.6µM*	8.2µM*	23.1µM*
O=C(CCCc1c[nH]c2ccccc12)N1CCCCC1	x	x	4.2%	x	x	x
Cc1csc(NC(=O)CCS(=O)(=O)c2ccc(Br)cc2)n1	7.7%	-15.5%	14.0%	23.1µM*	-3.9%	u
CCN(CC(=O)Nc1cc(Cl)ccc1-n1cncn1)Cc1nc2ccccc2c(=O)[nH]1	x	x	7.1%	-20.2%	8.2µM*	-18.0%
COc1ccc2[nH]cc(CCNc3ncncc3-c3cccc(C#N)c3)c2c1	-4.1%	u	-4.8%	u	x	0.0046µM*
SMILES	VP16 counter	RORg inh	ALOX12 inh	DT40 TDP1 no CPT	ELG1 DNA repair	TDP1 cell CPT
Cc1cccc(CNC(=O)C2(c3ccc(NS(C)(=O)=O)cc3)CCC2)c1	x	x	44.9%	x	x	x
O=C(CSc1nnc2c(Cl)cc(C(F)(F)F)cn12)N(Cc1ccccc1)Cc1ccccc1	-3.8%	13.5%	8.1%	20.6µM*	-4.1%	-73.7%
CCOC(=O)/C(=C\Nc1ccc(OC(F)(F)F)cc1)Sc1ncc(C(F)(F)F)cc1Cl	12.6%	0.0%	0.0%	11.6µM*	u	16.4µM*
COC(=O)c1ccc(/C=C2/SC(=S)N(CCCC(=O)Nc3ccccn3)C2=O)cc1	1.78µM*	1.12µM*	-12.2%	20.6µM*	u	20.6µM*
Clc1ccc(-c2cn(-c3ccc(Cl)cc3)c3[n+]2CCCCC3)cc1	-5.2%	-18.2%	154.5%	7.31µM*	u	8.2µM*
COc1ccc(/C(C#N)=C/c2ccc(OCCOc3ccccc3)cc2)cc1OC	x	x	4.6%	x	x	x
CCCCOP(=O)(OCCCC)C1(NS(=O)(=O)c2ccccc2)C=CC(=O)c2ccccc21 (centres undefined)	-23.6%	-53.5%	15.8µM*	23.1µM*	u	16.4µM*
CCCc1nnc(NC(=O)CCS(=O)(=O)c2ccccc2)s1	-8.4%	0.0%	-3.8%	5.17µM*	-3.2%	2.31µM*
CCC1CCCCN1S(=O)(=O)c1ccc(NC(=O)C2CCN(C(=O)c3ccco3)CC2)cc1 (centres undefined)	6.7%	9.1%	-6.5%	u	u	-18.4%
CC(NS(=O)(=O)OCC(Cl)(Cl)Cl)c1ccc(C(C)(C)C)cc1 (centres undefined)	u	u	-0.7%	u	-29.6%	16.4µM*
COc1ccc(OC)c(NC(=O)Cn2c(-c3cnccn3)nc(C)c(CCO)c2=O)c1	x	x	4.7%	x	x	x
COc1ccc(OC)c(NC(=O)c2c(NCc3sccc3C)sc3c2CCCCC3)c1	x	x	u	2.59µM*	x	7.31µM*
CC(C)c1ccccc1NC(=O)Cn1c(-c2ccccc2Cl)nc2ccccc21	4.3%	26.7%	-7.0%	-4.8%	3.2%	-21.0%
C=CCn1c(SCC(=O)Nc2ccc(C(=O)O)cc2)nc2scc(-c3ccccc3)c2c1=O	x	x	-3.5%	-5.8%	-1.4%	6.3%
COc1ccc(NC(=O)c2ccco2)cc1NC(=O)c1cc(Br)ccc1Cl	x	x	-26.9%	20.6µM*	x	-27.7%
CC(=O)Nc1cccc(-c2nnc(SCC(=O)c3ccc([N+](=O)[O-])cc3)o2)c1	x	x	-23.2%	x	x	x
CC(C)N(Cc1nc(-c2ccc(Cl)cc2)no1)C(=O)c1cccs1	4.3%	35.2%	-18.6%	u	u	-22.3%
O=C(CSCC(=O)N1CCCCC1)Nc1nc(-c2ccc(Cl)s2)cs1	11.4%	u	u	-27.5%	u	-2.4%
COc1ccc(C(=O)NC(=S)NCc2ccco2)cc1	11.2µM*	6.31µM*	u	u	u	u
Cc1cc(O)c(C(C)C)cc1N=Cc1ccccc1[N+](=O)[O-]	x	x	u	3.26µM*	x	5.17µM*
COc1ccccc1Oc1cn[nH]c1-c1ccc(OCC(=O)NN)cc1O	-1.3%	-26.0%	0.0%	-18.1%	-17.9%	-12.1%
CCOC(=O)[C@]12CCC=C1N(Cc1ccc3c(c1)OCO3)C(=O)[C@H](CC(=O)NCc1cccc(C(F)(F)F)c1)C2	x	x	-9.6%	23.1µM*	x	20.6µM*
